Hit rate of the full screen: of about 410,000 compounds, about 480 (0.12%) were called active. The entries come from a sample that favours actives as a whole. A number with no mark means an inactive call. Cut-off read from the data, not from the text of the source: active = activation above about 50%; inconclusive = mostly about 30% to 49%; inactive = weaker than that.
biological target: Mucolipin-1 (Homo sapiens) (UniProt Q9GZU1); assay: qHTS for Agonists of the Human Mucolipin Transient Receptor Potential 1 (TRPML1); conditions: TRPML1-expressing cells, Ca2+ dye fluorescence, FDSS; active compounds read high; note: 0% is about no effect
Excerpt: Mutations of human Mucolipin transient receptor potential 1 (TRPML1) cause type IV mucolipidosis (ML4), a devastating neurodegenerative disease in young children. […] Currently, there is no treatment for ML4. […] Under physiological conditions, TRPMLs regulate membrane trafficking by transducing information about PI(3,5)P2 levels into changes in juxtaorganellar Ca2+, thereby triggering membrane fusion/fission events in the late endocytic pathways (endolysosomal trafficking). In addition, TRPML1 mediates release of Fe2+ from late endosomes and lysosomes, which is essential for cellular iron metabolism. Thus, impaired ion (Ca2+ and Fe2+) homeostasis underlies lysosomal dysfunction and ML4 phenotypes. In ML4 cells, the problem is twofold. First, defective Ca2+-dependent membrane trafficking due to TRPML1-deficiency causes accumulation of lipids and other bio-materials in the lysosome. The second strike comes from the lysosomal iron overload (due to impairment of TRPML1's Fe2+ conductivity), which converts the accumulated materials into the nondegradable (resistant to lysosomal degradation) lipofuscin (also called aging pigment) in the lysosome. Lipofuscin accumulation dramatically compromises the functions of lysosomes.
Niemann-Pick type C (NPC) disease is another lysosome storage disease (LSD) with severe neurodegeneration during the childhood. Currently, there is no cure for NPC. […] Thus, TRPML1 is likely to be an essential regulator of lysosome ion homeostasis. We specifically hypothesize that stimulating TRPML1's Fe2+/Ca2+ channel activity in the lysosome using synthetic agonists can alleviate neurodegeneration associated with ML4 or NPC.
To this end, a high throughput screen was developed in a miniaturized format to screen against the Molecular Libraries Small Molecule Repository (MLSMR) to find small molecules that act either as inhibitors or agonist against the TRPML1 channel.
NIH Chemical Genomics Center [NCGC]
NIH Molecular Libraries Probe Centers Network [MLPCN]
Assay Submitter (PI): Haoxing Xu, University of Michigan Ann Arbor
TRPML1-DL cells are dissociated from flasks, counted and, brought up to a density of 500,000 cells per mL of media containing a 1X Tet inducer. Using a Multidrop Combi, 3uL of this cell solution is dispensed to each well of a 1536 TC treated, black, clear bottom hi base plate for a final cell density of 1,500 cells per well. The assay plates are incubated overnight (approximately 16 hours) at 37 degrees C and 5% CO2. Using a Multidrop Combi, 2uL of ABD Ca8 no wash dye plus quencher is added to each well. The assay plates incubate at room temperature in the dark for 45-90 minutes. The assay plate is read on the FDSS using the following protocol: 10 second baseline read, 23nL of compounds and controls are added using 1536 pintool, agonist read for 110 seconds, 1 uL EC80 addition (4uM final 54-4 diluted in media), antagonist read for 110 seconds.

Mucolipin-1 (Homo sapiens), sequence (Q9GZU1 whole entry, looked up, the tested form may be a part): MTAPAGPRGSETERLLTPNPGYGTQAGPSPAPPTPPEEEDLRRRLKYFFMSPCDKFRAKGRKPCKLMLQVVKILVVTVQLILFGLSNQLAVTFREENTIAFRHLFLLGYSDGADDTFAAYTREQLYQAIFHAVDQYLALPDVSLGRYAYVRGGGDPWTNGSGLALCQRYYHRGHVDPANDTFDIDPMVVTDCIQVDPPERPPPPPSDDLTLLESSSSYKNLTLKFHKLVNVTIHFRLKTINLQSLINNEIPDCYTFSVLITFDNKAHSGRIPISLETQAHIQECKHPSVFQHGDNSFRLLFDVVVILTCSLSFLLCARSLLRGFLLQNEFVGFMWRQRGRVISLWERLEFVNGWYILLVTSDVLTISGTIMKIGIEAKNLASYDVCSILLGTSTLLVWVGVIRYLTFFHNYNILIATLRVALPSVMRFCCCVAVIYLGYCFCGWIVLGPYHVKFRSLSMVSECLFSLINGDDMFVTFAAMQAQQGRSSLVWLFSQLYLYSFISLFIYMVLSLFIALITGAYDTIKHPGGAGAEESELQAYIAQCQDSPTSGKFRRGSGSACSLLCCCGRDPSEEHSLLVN

Structure (SMILES) | activation
CCC(C(=O)Nc1cccc(Cl)c1C)n1nc(-c2ccc(C)cc2)ccc1=O (stereo not given) | 3.09%
Cc1cccc(-n2ncc(C(=O)N3CCc4ccccc4C3)c2C2CCN(C(=O)OC(C)(C)C)CC2)c1 | 0.364%
C/C(=N\NC(N)=S)c1ccncc1 | 0%
C[N+]1(CC(=O)c2cccs2)CCOCC1 | -0.317%
Cc1ccc2nc(CNC(=O)c3ccccc3)[nH]c2c1 | 2.07%
CN(C)c1cccc2ccccc12 | -0.266%
COc1ccccc1C(c1nnnn1CC1CCCO1)N1CCN(c2ccccc2)CC1 (stereo not given) | 1.14%
COc1cccc(-c2nnc3n(CCc4ccccc4)c(=O)c4ccccc4n23)c1O | 1.15%
Cc1ccc(CNC(=O)c2ccccc2CCc2ccccc2)cc1 | 0.628%
Oc1ccc(Cl)cc1C1C=C(c2ccc3c(c2)OCO3)NC(c2c(F)cccc2Cl)N1 (stereo not given) | 0.805%
CCCCC(CCCC)c1ccc(C=Nc2ccc(/C=C/c3ccnc4ccccc34)cc2)cc1 | 5.8%
Cc1cccc(-c2nnc(SC(C)C(=O)Nc3ccccc3)n2C)c1 (stereo not given) | -0.995%
COc1ccc(CN(Cc2ccccc2)C(=O)c2ccc(O)cc2)cc1COc1ccc(NC(C)=O)cc1 | 1.13%
CN(C)c1ccc(/C=C/C=C/c2ccnc3ccccc23)cc1 | 52.7% (active)
Nc1nc(N)c(N=O)c(N)n1 | -0.147%
CCC(=O)N(Cc1ccccc1)c1ccccn1 | -0.645%
COc1ccc(/C=C/c2ccccn2)cc1OC | -0.792%
COc1cccc(C(=O)Nc2ccc(-c3cc(C(F)(F)F)nn3-c3ccccc3)cc2)c1 | 3.44%
Nc1ncnc2nnsc12 | 0.38%
CC(C)(C)n1ncc2c(=O)n(Cc3ccc(C(=O)c4ccccc4)cc3)cnc21 | 2.07%
CC1(C)C=Cc2c(ccc(C(=O)/C=C/c3ccccc3)c2O)O1 | 19.2%
COc1cc(OC)c(/C=C/c2ccnc3ccccc23)c(OC)c1 | -0.602%
O=C(O)C1=C/C(=C/C=[N+]2c3cc(O)c(O[C@H]4OC(CO)[C@@H](O)[C@@H](O)[C@@H]4O)cc3C[C@@H]2C(=O)[O-])C[C@H](C(=O)O)N1 (stereo not given in full) | -0.0321%

Structure (SMILES) | activation
Cc1cc(C)c(/C=C2\C(=O)Nc3ccccc32)[nH]1 | 92% (active)
CC1CC(C)CN(c2oc(-c3ccc(OCc4ccc(Cl)cc4)cc3)nc2C#N)C1 (stereo not given) | -0.254%
O=C(CSc1ncc(-c2ccccc2)[nH]1)Nc1ccc(F)cc1F | 2.97%
O=C(c1cnn2c1NC(=C1CC1)C=C2C(F)F)N1CCc2ccccc2C1 | -0.995%
O=C1c2ccccc2S(=O)(=O)c2cc(N3CCN(c4ccccn4)CC3)ccc21 | -0.448%
CCC(=O)Nc1ccc(C)cc1-c1nc2ccccc2n(Cc2ccccc2)c1=O | 0.405%
Cc1ccc(NC(=O)c2ccc(CN3CC(=O)N4CCCCC4C3=O)cc2)c(Cl)c1 (stereo not given) | 2.76%
CCOC(=O)CC1C(=O)NCCN1c1nc2c(C)cccn2c(=O)c1/C=C1\SC(=S)N(C(C)CC)C1=O (stereo not given) | 71% (active)
CCOC1=C2[C@H]([C@H]3C(=O)N(c4ccccc4)C(=O)[C@H]3C1)[C@@H](c1ccccc1)N(S(=O)(=O)c1ccc(C)cc1)[C@H]2c1ccccc1 | -0.217%
C=COC(=O)N1CCN(/[N+]([O-])=N/Oc2ccc([N+](=O)[O-])cc2[N+](=O)[O-])CC1 | 1.19%
C=C1C=C(C(F)F)n2ncc(C(=O)NCCc3ccccc3OC)c2N1 | -1.28%
COc1ccccc1CN1CCC(CNC(=O)c2cnn(-c3cccc(Cl)c3)c2C2CCN(C(=O)OC(C)(C)C)CC2)CC1 | 1.58%
Cc1cccc(-n2c(=O)c3c(c4cc(C)ccc4n3C)n(CC(=O)Nc3ccccc3Cl)c2=O)c1 | 1.58%
CCOc1n[nH]c(-c2ccccc2)n1 | 0%
Cc1cc(C)cc(NC(=O)N(C)Cc2ccccc2)c1 | 0.932%
Cc1nn(CC(=O)O)c(=O)c2cc3cc(F)ccc3n12 | -0.613%
Cc1cccc(N2CCN(C(=O)CCn3c(=O)c4cccn4c4cccnc43)CC2C)c1 (stereo not given) | 0.62%
CCCCOc1ccc(C(=O)NO)cc1 | -0.809%
O=C(NC1CC(=O)N(c2ccc(F)cc2)C1)c1cccs1 (stereo not given) | -0.226%
COc1ccccc1NC(=O)CSC1=Nc2ccccc2C2=NC(CC(=O)NCc3cccs3)C(=O)N12 (stereo not given) | 3.51%
CCCCCCCNc1ccc(/C=C/c2ccnc3ccccc23)cc1 | 6.43%
O=C1COc2ccc(-c3csc(-c4ccc(Cl)cc4)n3)cc2N1 | -0.602%
